{
  "source": "PubChem BioAssay (EPA / NIEHS)",
  "note": "Values joined by “and” are separate entries in the source; they are usually repeats but may differ in a detail not shown here. Equal entries are not always repeated. Inconclusive results are not listed. Some compounds were tested as several samples or in several runs, with calls that do not always agree. Active and inactive are the calls of the source. Rule for the calls: active = hit-call score of the fitted dose curve at least 0.9, where 1 is the maximum; inconclusive = response in the unintended direction; inactive = score below 0.9.",
  "data": [
    {"tested_on": "zebrafish Estrogen Receptor (ER2b), gene 317733", "test": "ATG_zfER2b_XSP2: Attagene TRANS-FACTORIAL Multi-Species (XSP2) HepG2 Assay for zebrafish Estrogen Receptor (ER2b) (AID 2283823);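 note: fitted upward as reporter gain over DMSO so potency reflects activation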", "description": "ATG_XSP2_multi-species_TRANS is a cell-based, multiplexed assay created by modifying the existing Attagene TRANS-FACTORIAL system to include a panel of nuclear receptors from some or all the following species: human (Homo sapiens), mouse (Mus musculus), frog (Xenopus laevis), zebrafish (Danio rerio), chicken (Gallus gallus), and turtle (Chrysemys picta). The ECOTOX-FACTORIAL format uses HepG2, a human liver cell line, with measurements taken at 24 hours after chemical dosing in a 24-well plate. Xsp2 included 3 nM 6-alpha-fluorotestosterone and 1.5 nM norgestrel to stimulate the androgen receptor.ATG_zfER2b_XSP2 is one of 29 assay components measured or calculated from the ATG_XSP2_multi-species_TRANS assay. It is designed to make measurements of mRNA induction, a form of inducible reporter, as detected with fluorescence intensity signals by Reverse transcription polymerase chain reaction (RT-PCR) and Capillary electrophoresis technology.The assay endpoint ATG_zfER2b_XSP2 was analyzed in the positive analysis fitting direction relative to DMSO as the negative control and baseline of activity. Using a type of inducible reporter, measures of mRNA for gain-of-signal activity can be used to understand the reporter gene at the transcription factor-level as they relate to the gene ER. Furthermore, this assay endpoint can be referred to as a primary readout, because this assay has produced multiple assay endpoints where this one serves a reporter gene function. To generalize the intended target to other relatable targets, this assay endpoint is annotated to the nuclear receptor intended target family, where the subfamily is steroidal.\nHuman liver HepG2 cells are transiently transfected with multiple reporter transcription units (MRTUs) in 6-well plates using FuGene 6 reagent (Roche; 3 ml FuGene/1 mg DNA). The MRTU constructs are regulated by a cis-regulating element (promoter). […] A major difference between the CIS and TRANS system is that in CIS activities of endogenous TFs are measured, whereas the TRANS assay evaluates changes in activities of exogenous, chimeric NR-Gal4 proteins. […] At the end of 24 hour incubation, total RNA was isolated using TriZol reagent (Invitrogen). The isolated RNA is then reverse-transcribed using oligo(dT) primer and Mo-MLV reverse transcriptase (Invitrogen) with DNAse I (Ambion) treatment for 30 min. The one-tenth of the produced cDNA was amplified by PCR using Taq DNA polymerase (Invitrogen) and two reporter sequence-specific primers. The PCR products were fluorescently labeled by primer extension with 6-arboxyfluorescein (6-FAM) 5'-labeled reporter sequence-specific primer (2 min at 95 C, 20 s at 68 C and 10 min at 72 C) and these products were digested with 5U of HpaI (New England Biolabs) for 2h at 37 C. The fragments were purified using Qiaquick PCR columns (Qiagen), analyzed on an ABI 3130xL genetic analyzer (Applied Biosystems) with peak positions identified by using a set of X-rhodamine (ROX)-labeled MapMarker1000 molecular weight standards (BioVentures). The raw capillary electrophoresis data was processed using Attagraph software (Attagene).", "values": [
      {"smiles": "COP(=S)(OC)Oc1ccc([N+](=O)[O-])cc1", "outcome": "inactive", "AC50": "39.3 µM (active)"},
      {"smiles": "CCOCN(C(=O)CCl)c1c(C)cccc1CC", "AC50": "100 µM (active)"},
      {"smiles": "Oc1ccc(Cl)cc1Cc1ccccc1", "AC50": "14.6 µM (active)"},
      {"smiles": "O=C(O)C(F)(F)C(F)(F)C(F)(F)C(F)(F)C(F)(F)C(F)(F)C(F)(F)F", "AC50": "124 µM (active)"},
      {"smiles": "O=S1OCC2C(CO1)C1(Cl)C(Cl)=C(Cl)C2(Cl)C1(Cl)Cl", "note": "(configuration not stated)", "AC50": "10 µM (active)"},
      {"smiles": "CCCN(CCOc1c(Cl)cc(Cl)cc1Cl)C(=O)n1ccnc1", "outcome": "inactive"},
      {"smiles": "Oc1cc(Cl)ccc1Oc1ccc(Cl)cc1Cl", "AC50": "16.1 µM (active)"},
      {"smiles": "CC(C)(C)C(O)/C(=C\\c1ccc(Cl)cc1Cl)n1cncn1", "note": "(configuration not stated)", "AC50": "44 µM (active) and 14.4 µM (active)"},
      {"smiles": "CCCN(CCC)c1c([N+](=O)[O-])cc(C(F)(F)F)cc1[N+](=O)[O-]", "AC50": "69.9 µM (active)"},
      {"smiles": "COP(=S)(OC)Oc1ccc(SC)c(C)c1", "AC50": "59 µM (active)"},
      {"smiles": "O=S(=O)(O)C(F)(F)C(F)(F)C(F)(F)C(F)(F)C(F)(F)C(F)(F)C(F)(F)C(F)(F)F", "AC50": "146 µM (active)"}
    ]}
  ]
}
